Most compounds without a hit are left out; they make up all but 5.3% or so of the library.
Vaccinia Venus = qHTS for Stage-Specific Inhibitors of Vaccinia Orthopoxvirus: Venus Reporter Primary qHTS | 330,000 tested, 0.46% active | Potency, µM (highest dose often 36.5 µM), without a hit: at the top dose activity change, negative = inhibition, most hits filed as inhibitors | Vaccinia virus Venus reporter expression, fluorescence; calls by dose curve; tested in A549 cells; also: nearly all actives have a fitted effect of over 30% in size
FMDV inh = High Throughput Screening for Foot and Mouth Disease Virus Antivirals; 410,000 tested, 1.2% active; FMDV antiviral cell-based qHTS; Potency, µM (titrated, usually from 57.9 µM), for the others: at the highest dose activity change, negative = inhibition, actives largely listed as inhibitors; calls by dose curve; tested in HEK293T cells; also: read-out not given here; nearly all actives have a fitted effect of over 45% in size
Lassa entry inh = qHTS for Inhibitors of binding or entry into cells for Lassa Virus | Lassa virus pseudotype entry inhibition, cell reporter | Potency, µM (doses to about 37.9 µM), for the others: at the highest dose activity change, negative = inhibition, actives largely listed as inhibitors | 300,000 tested, 1.2% active | AID 540256, 2011; calls by dose curve; tested in HEK293 cells; also: nearly all actives have a fitted effect of over 50% in size
Vaccinia mCherry = qHTS for Stage-Specific Inhibitors of Vaccinia Orthopoxvirus: mCherry Reporter Primary qHTS; Vaccinia virus mCherry reporter infection, fluorescence; Potency, µM (highest dose often 36.5 µM), for the others: at the highest dose activity change, negative = inhibition, most hits filed as inhibitors; 310,000 tested, 0.63% active; calls by dose curve; tested in A549 cells; also: nearly all actives have a fitted effect of over 35% in size
HCV inh = qHTS Assay for Inhibitors of Hepatitis C Virus (HCV) | 340,000 tested, 3.4% active | AID 651820, 2012 | Potency, µM (doses to about 41.8 µM), for inactives: at the top dose activity change, negative = inhibition, most hits filed as inhibitors | Huh7.5.1 HCVcc-Cre infection, luciferase reporter, 44 h; active = well fitted inhibition curve with a large enough effect; inconclusive = small, poorly fitted or top-dose-only effect, or another doubt; inactive = no such curve, though single readings can be large or run the other way
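Infectious HCV cell culture screen: compound-treated cells (1,000/well, pre-plated 4 h) are infected with HCVcc-Cre at roughly 0.5 moi and grown 44 h. Infection is quantified by luciferase signal after 15 min substrate incubation at room temperature.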
Marburg entry inh = qHTS for inhibitors of binding or entry into cells for Marburg Virus; Marburg virus pseudotyped entry inhibition, cell reporter; Potency, µM (top dose mostly 37.8 µM), for the others: top-dose activity change, negative = inhibition, hits mostly inhibitors; 300,000 tested, 1.8% active; AID 540276, 2011; calls by dose curve; tested in HEK293 cells
The depositor's hits bear a star; i = inactive; ? = inconclusive; . = no result shown; ! = not active in a repeat; [ ] = dose if it differs, or a comment. % is scaled to controls: 0 for no effect and ±100 for the full control effect; potency is read from the fitted curve at half-maximal effect.

SMILES	Vaccinia Venus	FMDV inh	Lassa entry inh	Vaccinia mCherry	HCV inh	Marburg entry inh
COc1ccc(CNCCC(c2ccc3c(c2)OCO3)c2ccccc2OC)cc1 (centres undefined)	?	-31%	?	?	.	?
CN(Cc1ccccc1)C(=O)c1cccc(NC(=O)Cc2ccc(NC(=O)C3CCCN(C(=O)C4CCCCC4)C3)cc2)c1 (centres undefined)	-23%	-14%	.	0%	7.9µM*	.
Cc1nc(N=Nc2cc(S(=O)(=O)O)c3cc([N+](=O)[O-])cc(S(=O)(=O)O)c3c2)c(COP(=O)(O)O)c(C=O)c1O	-11%	-23%	?	-2%	.	20µM*
COc1cc(C(C)=O)ccc1OCC(=O)Nc1cc(S(=O)(=O)N2CCOCC2)ccc1N1CCCC1	.	13%	.	.	23%	.
CCCC=CC1C(=O)[C@@H]2O[C@H]2C2(OCC(CC)(CC)CO2)C1CO (some centres undefined)	.	.	.	.	.	-11%[14.2 µM]
Cc1oc(-c2cccc(NC(=O)c3ccccn3)c2)nc1CNC(=O)c1ccc(C(F)(F)F)cc1	-7%	41%	.	-19%	.	.
Cc1ccccc1Cc1c(C)nc2nc(SCC(=O)N(C)c3ccccc3)nn2c1C	-9%	0%	-30%[46.1 µM]	-15%	.	.
CN(C)CCn1c2ccccc2c2nc3ccc([N+](=O)[O-])cc3cc21	?	6%	?	i	-58%	?
CC(C)[C@@H](C(=O)NC1CCCC1)N1C(=O)N2CCc3c([nH]c4ccccc34)[C@@]2(C)C1=O	-7%	?	.	-9%	?	.
COc1ccc(CNC(=O)[C@H](C)N2C(=O)N3CCc4c([nH]c5ccc(OC)cc45)[C@@]3(C)C2=O)cc1	2%	-24%	.	3%	?	.
CCCc1cc(-c2[nH]ncc2-c2ccc3c(c2)OCCCO3)c(O)cc1O	.	14µM*	?	.	11µM*	15µM*
COCCCNC(=O)CSc1nc2cc3c(cc2c(=O)n1CCCCCC(=O)NCc1ccc(OC)cc1)OCO3	-9%	24%	14%[46.1 µM]	-10%	.	.
Cc1ccc(CNC(=O)CCCn2nc(C)c3c(C)n(-c4ccccc4)nc3c2=O)cc1	-10%	7.1µM*!	20%[46.1 µM]	-25%	?	.
O=S(=O)(c1ccc(-c2ccccc2)cc1)N1CCCCC1	3%	-6%	-14%	-9%	?	5%
O=C(C1CCN(CCCc2ccccc2)CC1)N(CCc1ccccc1)Cc1ccccc1	?	-14%	11µM*	?	?	?
O=S1(=O)CCOC[C@H](c2ccccc2)N1Cc1ccc(Cl)c(Cl)c1	-20%	.	.	i	.	.
CCOC(=O)C(C)Sc1nc2c(cnn2-c2ccc(C)cc2)c(=O)[nH]1 (centres undefined)	-29%	-12%	-14%	?	11µM*	?
COc1cc2ncn(-c3cc(OCc4ccccc4Cl)c(C(N)=O)s3)c2cc1OC	.	.	0.63µM*	.	.	.
CCOC(=O)C1=C(C)N=C2SC(C)C(=O)N2C1c1ccc(C(=O)OC)cc1 (centres undefined)	-5%	-15%	24%	-15%	3%	13%
CS(=O)(=O)N(CC(=O)Nc1cccc([N+](=O)[O-])c1)c1ccccc1	-10%	10%	.	i	-6%	.
CCc1nc2ccccc2c(C(=O)OCC(=O)Nc2cccc(S(=O)(=O)N3CCOCC3)c2)c1C	.	20µM*	?	.	11µM*	4.6µM*
CC(C)C(=O)NC(=S)/C=C1/N(C)c2ccccc2C1(C)C	29%	-29%	-18%	i	?	-30%
CN(C)c1ncc2nc(-c3ccc(F)cc3)c(=O)n(C3CC3)c2n1	.	8%	.	.	.	.
CCc1ccc2c(c1)CCCN2C(=O)c1ccccc1C(=O)O	.	-2%	-6%	.	10µM*	?
O=C(c1ccc2c(=O)n(CCc3ccccc3)c(=O)[nH]c2c1)N1CCN(C(=O)c2ccco2)CC1	-17%	.	.	0%	.	.
SMILES	Vaccinia Venus	FMDV inh	Lassa entry inh	Vaccinia mCherry	HCV inh	Marburg entry inh
COc1cccc(/C=N/Nc2nnc(C)n2N)c1OCc1ccccc1Cl	-5%	-19%	-8%	i	22µM*	3%
O=C(CCl)N1c2ccccc2Sc2ccc3ccccc3c21	10µM*	32µM*	.	?	.	.
Brc1ccc(-c2nc(-c3ccccn3)no2)o1	-25%	-59%	8.9µM*	i	-1%	7.9µM*
COC(=O)C1=CN(c2ccc(F)cc2)C=C(C(=O)OC)C1c1ccc(O)cc1	-11%	-7%	?	-14%	11µM*	11%[46.1 µM]
O=C(Nc1ccc(Cc2ccncc2)cc1)c1ccc(S(=O)(=O)N2CCOCC2)cc1	?	18µM*	?	?	?	?
CN1N=C(C(C)(C)C)CC1=O	2%	-9%	-6%	-2%	-2%	22µM*
COc1ccccc1N1CCN(C(=O)Cn2ncc3c2-c2cc(C)ccc2OC3)CC1	-5%	-22%	.	-12%	.	2%[46.1 µM]
COc1ccc(CCNC(=O)c2ccc([N+](=O)[O-])cc2Cl)cc1OC	-12%	-20%	6%	-10%	-23%	-30%
COc1cc2c(c(OC)c1OC)C1(c3ccccc3)CCCCCC1[C@@H]2NC(=O)C(F)(F)F (some centres undefined)	.	.	?	.	.	-15%[14.2 µM]
O=C(Cc1ccc(NC(=O)C2CCN(C(=O)C3CCCC3)CC2)cc1)Nc1cccc(C(=O)N2CCCCC2)c1	-12%	1%	.	-10%	?	.
Oc1cccc(Nc2c3ccccc3nc3ccccc23)c1	10µM*	?	.	?	?	.
CC1(c2ccccc2)CC(C)(C)N(C(=O)c2cccc(Cl)c2)c2ccccc21 (centres undefined)	-7%	3%	-19%[46.1 µM]	-9%	.	.
CCN(Cc1ccc2c(c1)OCO2)C(=O)CSc1ncnc2sccc12	.	-6%	.	.	?	.
COc1ccc(CN(C(=O)c2ccccc2F)C2CCS(=O)(=O)C2)cc1 (centres undefined)	-15%	5%	4%[46.1 µM]	-17%	.	8%[46.1 µM]
CC1CN(S(=O)(=O)c2cccc(C(=O)N3CCC(C(N)=O)CC3)c2)CC(C)O1 (centres undefined)	-3%	6%	0%	-11%	0%	?
COc1ccc(C(=O)C(/C=N/O)=N/Nc2ccc(F)cc2)cc1	-17%	-8%	4%	i	3%	-4%[46.1 µM]
O=S(=O)(/C=C/C=C/S(=O)(=O)c1ccccc1)c1ccccc1	14µM*	7.9µM*	1µM*	?	8.9µM*	?
Cc1cc(C)cc(N/C(N)=N/c2nc(C)cc(C)n2)c1	?	-28%	21µM*	-25%	-66%	?

Assay outcomes (PubChem BioAssay)
